From PubChem BioAssay (Tox21) come the findings set out here.

“And” between values parts separate entries of the source, which are not always exact repeats. Equal entries are not always repeated. Records with an inconclusive call do not appear. More than one record can exist for a structure, and the calls need not agree. The source made the active and inactive calls. Unless noted, the call rests on the fitted dose curve; in most records, active means well fitted curve in the direction sought with a large enough effect in the repeat runs; inconclusive means weak or mixed curves; inactive means no such curve, though single readings can be large; an effect the other way counts as inactive or inconclusive.

Test [1] in a line: qHTS assay to identify small molecule antagonists of the glucocorticoid receptor (GR) signaling pathway - cell viability counter screen (AID 720693). Further: nearly all actives have a fitted effect of over 55% in size. Further: potency means the concentration at half of the fitted maximal effect. Background: qHTS replaces the single test concentration by a dilution series.
Test [2] in a line: qHTS assay for identifying genotoxic compounds that show differential cytotoxicity against isogenic chicken DT40 cell lines with known DNA damage response pathways - wild type cell line (AID 743012). Further: nearly all actives have a fitted effect of over 60% in size. Further: potency means the concentration at half of the fitted maximal effect. In short, it runs like this:
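Cytotoxicity in repair-proficient parental chicken DT40 cells serves as the comparator for Rad54/Ku70- and Rev3-deficient lines. Cells were exposed to compounds for 40 h at 37 C/5% CO2, and ATP-based luminescence (CellTiter-Glo) measured viability.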

Test [3] in a line: qHTS assay to identify small molecule antagonists of the androgen receptor (AR) signaling pathway using the MDA cell line - cell viability counter screen (AID 743041; further: nearly all actives have a fitted effect of over 45% in size; further: potency means the concentration at half of the fitted maximal effect). In a few lines:
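In this qHTS counter assay, fluorescence intensity after CellTiter-Fluor addition indicated viability of MDA-kb2 AR-luc cells given compounds and R1881 for 16 h at 37C.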

Test [4] can be described thus: qHTS assay to identify small molecule antagonists of the androgen receptor (AR) signaling pathway - cell viability counter screen (AID 743033; further: nearly all actives have a fitted effect of over 45% in size; further: potency means the concentration at half of the fitted maximal effect).
The target of test [5] is Androgen receptor (Homo sapiens) (UniProt P10275). Briefly: qHTS assay to identify small molecule agonists of the androgen receptor (AR) signaling pathway (AID 743036; active means well fitted activation curve with a large enough effect in the signal ratio in the repeat runs, with a control signal flat, not every such curve was filed as active; the % refers to the signal ratio). In short, it runs like this:
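Following a 4 h settling period, AR-UAS-bla HEK293 cells were dosed with compounds for 16 h at 37C. A 2 h room-temperature incubation with LiveBLAzer B/G FRET substrate preceded the fluorescence measurement.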

Test [6] has the same target. Briefly: qHTS assay to identify small molecule agonists of the androgen receptor (AR) signaling pathway using the MDA cell line (AID 743040; further: nearly all actives have a fitted effect of over 20% in size). In a few lines:
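Cell-based luciferase reporter: MDA-kb2, MMTV promoter (AR + GR response elements). 16 h compound exposure at 37C; ONE-Glo, 30 min RT, luminescence.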

Test [7] has the same target. Briefly: qHTS assay to identify small molecule antagonists of the androgen receptor (AR) signaling pathway using the MDA cell line (AID 743042; further: nearly all actives have a fitted effect of over 55% in size; further: potency means the concentration at half of the fitted maximal effect). In short, it runs like this: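 MDA-kb2 cells (human breast carcinoma, stably carrying an MMTV-luciferase reporter responsive to AR and GR) were plated at 3,000 cells/well and preincubated 5 hr at 37C, then given compound plus R1881 agonist for 16 h. ONE-Glo luminescence was read.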

Test [8] has the same target. Nature of the test: qHTS assay to identify small molecule antagonists of the androgen receptor (AR) signaling pathway (AID 743035; active means well fitted inhibition curve with a large enough effect in the signal ratio in the repeat runs, not every such curve was filed as active; the % refers to the signal ratio; further: potency means the concentration at half of the fitted maximal effect). In a few lines:
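Steps: seed AR-UAS-bla GripTite HEK293 cells, incubate 4 h at 37C; pin in test compound, then add agonist R1881; incubate 16 h at 37C; add LiveBLAzer B/G FRET substrate, 2 h at room temperature; read fluorescence.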

Test [9] can be described thus: qHTS assay for identifying genotoxic compounds that show differential cytotoxicity against isogenic chicken DT40 cell lines with known DNA damage response pathways - Rev3 mutant cell line (AID 743014). Further: nearly all actives have a fitted effect of over 55% in size. Further: potency means the concentration at half of the fitted maximal effect.
Test [10] can be described thus: qHTS assay for identifying genotoxic compounds that show differential cytotoxicity against isogenic chicken DT40 cell lines with known DNA damage response pathways - Rad54/Ku70 mutant cell line (AID 743015). Further: nearly all actives have a fitted effect of over 60% in size. Further: potency means the concentration at half of the fitted maximal effect.
On the % scale 0 is the no-effect control and ±100 the full control effect.

Chain of Androgen receptor (Homo sapiens) (P10275 whole entry, looked up): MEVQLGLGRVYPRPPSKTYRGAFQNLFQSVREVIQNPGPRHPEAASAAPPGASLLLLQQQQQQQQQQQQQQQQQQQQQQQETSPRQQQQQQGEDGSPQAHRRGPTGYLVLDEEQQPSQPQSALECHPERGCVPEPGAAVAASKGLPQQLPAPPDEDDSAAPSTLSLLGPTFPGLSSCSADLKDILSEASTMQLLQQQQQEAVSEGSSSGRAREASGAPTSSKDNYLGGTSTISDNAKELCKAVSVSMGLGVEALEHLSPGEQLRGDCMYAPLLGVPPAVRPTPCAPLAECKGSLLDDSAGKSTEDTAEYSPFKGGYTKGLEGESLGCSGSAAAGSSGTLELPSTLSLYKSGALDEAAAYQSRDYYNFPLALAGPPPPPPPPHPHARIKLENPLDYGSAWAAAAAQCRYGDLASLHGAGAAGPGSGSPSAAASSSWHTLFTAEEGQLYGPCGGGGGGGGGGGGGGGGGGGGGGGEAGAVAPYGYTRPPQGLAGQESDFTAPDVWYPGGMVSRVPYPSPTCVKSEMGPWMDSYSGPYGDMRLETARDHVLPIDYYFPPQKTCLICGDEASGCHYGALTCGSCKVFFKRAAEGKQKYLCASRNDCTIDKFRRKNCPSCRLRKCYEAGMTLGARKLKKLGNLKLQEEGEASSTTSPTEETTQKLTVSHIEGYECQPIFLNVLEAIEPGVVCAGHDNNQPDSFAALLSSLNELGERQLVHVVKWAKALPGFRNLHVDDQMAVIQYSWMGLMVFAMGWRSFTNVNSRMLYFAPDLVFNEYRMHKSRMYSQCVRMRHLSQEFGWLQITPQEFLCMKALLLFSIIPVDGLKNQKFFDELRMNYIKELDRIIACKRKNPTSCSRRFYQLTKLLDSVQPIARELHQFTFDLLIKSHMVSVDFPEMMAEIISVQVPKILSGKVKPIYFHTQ

On to `C1COC(NC(C2CC2)C2CC2)=N1`, for which the Potency result in test [1], in [2] and in test [3] was “inactive” in each case.

Consider `Nc1ccc(O)cc1`, for which the Potency in test [1] is 15.1 µM (active) and 25.5 µM (active); in test [3], 29.8 µM (active) and 48.6 µM (active) and 56.6 µM (active); in test [7] it was 5.96 µM (active) and 12.2 µM (active) and 25.3 µM (active). In addition, the Potency entry in test [4] and in [5] was “inactive” throughout. Besides, the outcome in test [6] was inactive.

Take `COc1ccc(Cc2cnc(N)nc2N)cc1OC`: the Potency result in test [1], in test [4], in test [8], in test [5], in test [3] and in test [7] was “inactive” each time. In addition, the outcome in test [6] was inactive.

Take `CC(N)=O`: the Potency entry in test [2], in test [9], in [10] and in test [4] was “inactive” each time.

On to `CCCC(=O)c1ccccc1`, for which the Potency result in test [1], in test [4], in [8], in test [3] and in [7] was “inactive” in each case. Also, in test [6], the molecule was classed as inactive.

As to `O=C(O[C@@H]1Cc2c(O)cc(O)cc2O[C@@H]1c1cc(O)c(O)c(O)c1)c1cc(O)c(O)c(O)c1`, the Potency result in test [1], in [4] and in test [3] was “inactive” each time. Further, the Potency in test [9] was 54.6 µM (active).

Take `CC(COc1ccccc1)N(CCCl)Cc1ccccc1` (configuration not stated): the Potency is 21.1 µM (active) and 27.3 µM (active) in test [2]; 13.3 µM (active) and 34.7 µM (active) and 5.45 µM (active) in test [9]; 23.7 µM (active) and 15.4 µM (active) in test [10]. Also, the Potency result in test [4] and in test [3] was “inactive” each time.

As for `O=S(=O)(O)c1ccc2nc(-c3ccccc3)[nH]c2c1`, the Potency in [1] is 20.8 µM (active); in test [2], “inactive and 46.2 µM (active)”. The Potency result in test [4] and in test [3] was “inactive” throughout.

Turning to `Cc1cc(C(C)(C)C)c(O)c(C(C)(C)C)c1`, the Potency entry in test [2], in [4] and in test [3] was “inactive” in each case. The Potency result in test [9] is “inactive and 30.6 µM (active)”; in [10], “inactive and 27.3 µM (active)”.

As for `NC(N)=NC(=O)Cc1c(Cl)cccc1Cl`, the Potency result in test [1], in [9], in test [10], in [4] and in test [3] was “inactive” throughout.

Take `NC(=Nc1ccccc1)Nc1ccccc1`: the Potency result in [1], in test [4] and in [3] was “inactive” each time. Also, the Potency entry in test [9] was “inactive and 42 µM (active)”; in [10], “inactive and 61.1 µM (active)”.

Turning to `BrC1CCC(Br)C(Br)CCC(Br)C(Br)CCC1Br` (configuration not stated), the Potency was 46.1 µM (active) in [2]; “inactive and 41.1 µM (active)” in [9]; “inactive and 25.9 µM (active)” in test [10]; 46.5 µM (active) in test [4]. Also, the Potency entry in [8], in [5], in test [3] and in [7] was “inactive” each time. In addition, the molecule was called inactive in test [6].

For `O=C(O)c1cn(-c2ccc(F)cc2)c2cc(N3CCNCC3)c(F)cc2c1=O`, the Potency entry in test [1], in test [9], in test [4] and in test [3] was “inactive” in each case.

On to `CCCCCCCCCCCCCCCCCl`, for which the Potency result in [1], in test [9], in test [4] and in test [3] was “inactive” in each case.

Regarding `CN(C)c1ccc2nc3ccc(=[N+](C)C)cc-3sc2c1`, the Potency in test [2] was 473 nM (active) and 2.34 µM (active) and 686 nM (active); in [9] it was 750 nM (active) and 587 nM (active) and 686 nM (active); in test [10], 422 nM (active) and 262 nM (active) and 386 nM (active); in test [4], 1.87 µM (active) and 3.09 µM (active); in test [3], 5.96 µM (active) and 11.7 µM (active) and 17.2 µM (active).

`CC[C@@H](N)CO`: the Potency entry in [2], in [9], in test [10], in test [4] and in [3] was “inactive” each time.

With `c1cc(C(c2ccc(OCC3CO3)cc2)C(c2ccc(OCC3CO3)cc2)c2ccc(OCC3CO3)cc2)ccc1OCC1CO1` (configuration not stated), the Potency is 20.1 µM (active) and 3.43 µM (active) in test [2]; 357 nM (active) and 385 nM (active) in test [9]; 6.34 µM (active) and 3.06 µM (active) in test [10]. Further, the Potency entry in [4] and in test [3] was “inactive” in each case.

As for `Oc1c(Cl)cc(Cl)c(Cl)c1Cc1c(O)c(Cl)cc(Cl)c1Cl`, the Potency in test [2] was 5.96 µM (active) and 3.05 µM (active) and 4.33 µM (active); in test [9], 5.96 µM (active) and 3.05 µM (active) and 3.86 µM (active); in test [10], 8.41 µM (active) and 3.05 µM (active) and 3.86 µM (active); in test [4] it was 9.52 µM (active) and 1.54 µM (active) and 1.74 µM (active); in test [8], 10.7 µM (active) and 1.74 µM (active); in test [3], 13.3 µM (active) and 17.2 µM (active) and 19.3 µM (active). Further, in test [7], the Potency was 13.3 µM (active) and 2.16 µM (active) and 5.45 µM (active). For the same molecule, the molecule was called inactive in test [6].

As to `NCCO`, the Potency entry in [2], in test [10], in [4] and in [3] was “inactive” in each case. Also, the Potency entry in [9] was “inactive and 68.6 µM (active)”.

As to `Nc1nc(=S)c2[nH]cnc2[nH]1`, the Potency in [9] was 1.88 µM (active) and 1.33 µM (active) and 686 nM (active); in test [10], 1.33 µM (active) [middle of 4 runs]; in test [4], 26.8 µM (active) and 1.95 µM (active); in [8], 16.9 µM (active) and 10.7 µM (active) and 6.92 µM (active). Moreover, the Potency entry in test [5], in [3] and in test [7] was “inactive” throughout. The result in test [6] was inactive.

Regarding `O=Nc1ccc(Nc2ccccc2)cc1`, the Potency in [2] is 3.88 µM (active) and 3.06 µM (active); in test [9], 1.23 µM (active) and 1.72 µM (active); in [4], 17.5 µM (active) and 30.9 µM (active); in test [3], 61.4 µM (active); in test [7], 54.8 µM (active). Besides, in [6], the molecule was called inactive.

In the case of `NC(Cc1ccc(Cl)cc1)C(=O)O` (configuration not stated), the Potency entry in test [2], in [4] and in [3] was “inactive” each time.

For the molecule `CCC[C@H](N[C@@H](C)C(=O)N1[C@H](C(=O)O)C[C@@H]2CCCC[C@@H]21)C(=O)OCC`, the Potency entry in [2], in test [9], in test [4] and in test [3] was “inactive” in each case.

With `c1cnc2cc3c(cc2n1)C1CNCC3C1`, the Potency result in [2], in test [9] and in [3] was “inactive” each time.

For the molecule `CC(C)C(=O)c1c(C(C)C)nn2ccccc12`, the Potency entry in test [9], in [4] and in [3] was “inactive” throughout.

For the molecule `NC(N)=Nc1nc(CSCC/C(N)=N/S(N)(=O)=O)cs1`, the Potency entry in [2], in test [9], in [4] and in [3] was “inactive” each time.

Turning to `C=CC(=O)OCCCCCCOC(=O)C=C`, the Potency in test [2] was 24.3 µM (active); in test [9], 55.1 µM (active) and 30.6 µM (active); in test [10], 69.4 µM (active) and 24.3 µM (active). Moreover, the molecule was classed as inactive in test [6]. Further, the Potency entry in [3] is “inactive”.

Take `Cc1c(O)cccc1C(=O)N[C@@H](CSc1ccccc1)[C@H](O)CN1C[C@H]2CCCC[C@H]2C[C@H]1C(=O)NC(C)(C)C`: the Potency in test [2] is 11.9 µM (active) and 29.8 µM (active); in test [9], 13.3 µM (active) and 23.7 µM (active); in test [4] it was 19 µM (active) and 16.9 µM (active); in test [8] it was 10.7 µM (active) and 6.74 µM (active); in [3], 27.8 µM (active) and 59.5 µM (active); in test [7], 26.6 µM (active) and 29.8 µM (active). For the same molecule, in test [6], the call was inactive.
